Laboratory results published in the supplement of paper PMC8728848.
This is one part of a sample in which the strongest signals are shown more often than they occur.

Tests used:
Assay in all cases: glycan array binding signal (z-score within array); higher = stronger binding
Conditions in all cases: glycan notation: IUPAC condensed, linker removed
[1] = biological target: Fuc(a1-2)Gal(b1-4)GlcNAc(b1-2)Man(a1-3)[Fuc(a1-2)Gal(b1-4)GlcNAc(b1-2)Man(a1-6)]Man(b1-4)GlcNAc(b1-4)GlcNAc
Procedure, shortened: (§1)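 Glycan array data came from 3228 arrays in the Consortium for Functional Glycomics database, and only arrays with an available protein sequence were kept. Glycan names were put into IUPAC-condensed notation, and columns mapping to the same glycan were averaged. The binding signal is a within-array Z-score, averaged across arrays of one protein sequence run at different concentrations or buffers and across linkers. A negative Z-score can be read as non-binding.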

[2] = biological target: Fuc(a1-2)Gal6S(b1-4)Glc6S
Procedure, shortened: as §1

[3] = biological target: Fuc(a1-2)Gal6S(b1-4)GlcNAc
Procedure, shortened: as §1

[4] = biological target: Fuc(a1-2)[GalNAc(a1-3)]Gal(b1-4)Glc
Procedure, shortened: as §1

[5] = biological target: Fuc(a1-3)[Gal(b1-4)]GlcNAc6S
Procedure, shortened: as §1

[6] = biological target: Gal(a1-3)[Gal(a1-4)]Gal(b1-4)GlcNAc
Procedure, shortened: as §1

Gal(a1-4)GlcNAc = biological target: Gal(a1-4)GlcNAc
Procedure, shortened: as §1

[7] = biological target: Gal(b1-3)GalNAc(a1-3)[Fuc(a1-2)]Gal(b1-4)GlcNAc
Procedure, shortened: as §1

[8] = biological target: Gal(b1-3)GlcNAc(b1-2)Man(a1-3)[Gal(b1-3)GlcNAc(b1-2)Man(a1-6)]Man(b1-4)GlcNAc(b1-4)GlcNAc
Procedure, shortened: as §1

Gal(b1-4)GlcNAc = biological target: Gal(b1-4)GlcNAc
Procedure, shortened: as §1

Gal3S(b1-3)GlcNAc = biological target: Gal3S(b1-3)GlcNAc
Procedure, shortened: as §1

Gal3S4S(b1-4)GlcNAc = biological target: Gal3S4S(b1-4)GlcNAc
Procedure, shortened: as §1

GalNAc(b1-3)Gal = biological target: GalNAc(b1-3)Gal
Procedure, shortened: as §1

[9] = biological target: GlcNAc(a1-4)Gal(b1-4)GalNAc
Procedure, shortened: as §1

[10] = biological target: GlcNAc(b1-4)[GlcNAc(b1-6)]GalNAc
Procedure, shortened: as §1

[11] = biological target: GlcNAc(b1-6)Gal(b1-4)GlcNAc
Procedure, shortened: as §1

GlcNAc3Prop(b1-4)GlcNAc = biological target: GlcNAc3Prop(b1-4)GlcNAc
Procedure, shortened: as §1

[12] = biological target: GlcNAc6S(b1-3)Gal(b1-4)GlcNAc
Procedure, shortened: as §1

Kdn(a2-6)Gal(b1-4)GlcNAc = biological target: Kdn(a2-6)Gal(b1-4)GlcNAc
Procedure, shortened: as §1

[13] = biological target: Neu5Ac(a2-3)Gal(b1-3)[Fuc(a1-4)]GlcNAc
Procedure, shortened: as §1

[14] = biological target: Neu5Ac(a2-3)Gal(b1-4)GlcNAc(b1-2)Man(a1-3)[Neu5Ac(a2-6)Gal(b1-4)GlcNAc(b1-2)Man(a1-6)]Man(b1-4)GlcNAc(b1-4)GlcNAc
Procedure, shortened: as §1

[15] = biological target: Neu5Ac(a2-3)Gal(b1-4)GlcNAc(b1-3)GalNAc
Procedure, shortened: as §1

[16] = biological target: Neu5Ac(a2-3)Gal(b1-4)[Fuc(a1-3)]GlcNAc(b1-6)[Neu5Ac(a2-3)Gal(b1-3)]GalNAc
Procedure, shortened: as §1

[17] = biological target: Neu5Ac(a2-3)[GalNAc(b1-4)]Gal(b1-4)GlcNAc
Procedure, shortened: as §1

[18] = biological target: Neu5Ac(a2-6)Gal(b1-4)GlcNAc(b1-2)Man(a1-3)[GlcNAc(b1-2)Man(a1-6)]Man(b1-4)GlcNAc(b1-4)GlcNAc
Procedure, shortened: as §1

[19] = biological target: Neu5Ac(a2-6)Gal(b1-4)GlcNAc(b1-2)Man(a1-6)[Man(a1-3)]Man(b1-4)GlcNAc(b1-4)GlcNAc
Procedure, shortened: as §1

[20] = biological target: Neu5Ac(a2-8)Neu5Ac(a2-8)Neu5Ac
Procedure, shortened: as §1

B1: 4F2hc (Homo sapiens), P08195 (protein)
chain: WWHTGALYRIGDLQAFQGHGAGNLAGLKGRLDYLSSLKVKGLVLGPIHKNQKDDVAQTDLLQIDPNFGSKEDFDSLLQSAKKKSIRVILDLTPNYRGENSWFSTQVDTVATKVKDALEFWLQAGVDGFQVRDIENLKDASSFLAEWQNITKGFSEDRLLIAGTNSSDLQQILSLLESNKDLLLTSSYLSDSGSTGEHTKSLVTQYLNATGNRWCSWSLSQARLLTSFLPAQLLRLYQLMLFTLPGTPVFSYGDEIGLDAAALPGQPMEAPVMLWDESSFPDIPGAVSANMTVKGQSEDPGSLLSLFRRLSDQRSKERSLLHGDFHAFSAGPGLFSYIRHWDQNERFLVVLNFGDVGLSAGLQASDLPASASLPAKADLLLSTQPGREEGSPLELERLKLEPHEGLLLRFPYAA
glycan array binding signal (z-score) [1]: -0.399
glycan array binding signal (z-score) [2]: -0.953
glycan array binding signal (z-score) [3]: -1.01
glycan array binding signal (z-score) [4]: 6.38
glycan array binding signal (z-score) [5]: 2.68
glycan array binding signal (z-score) [6]: -0.32
glycan array binding signal (z-score) (Gal(a1-4)GlcNAc): -0.668
glycan array binding signal (z-score) [7]: -0.507
glycan array binding signal (z-score) [8]: 3.66
glycan array binding signal (z-score) (Gal(b1-4)GlcNAc): -0.318
glycan array binding signal (z-score) (Gal3S(b1-3)GlcNAc): 0.65
glycan array binding signal (z-score) (Gal3S4S(b1-4)GlcNAc): 3.95
glycan array binding signal (z-score) (GalNAc(b1-3)Gal): -0.631
glycan array binding signal (z-score) [9]: -1.21
glycan array binding signal (z-score) [10]: 0.848
glycan array binding signal (z-score) [11]: 0.103
glycan array binding signal (z-score) (GlcNAc3Prop(b1-4)GlcNAc): 0.691
glycan array binding signal (z-score) [12]: -1.04
glycan array binding signal (z-score) (Kdn(a2-6)Gal(b1-4)GlcNAc): 0.863
glycan array binding signal (z-score) [13]: 1.08
glycan array binding signal (z-score) [14]: -0.878
glycan array binding signal (z-score) [15]: -0.993
glycan array binding signal (z-score) [16]: 3.35
glycan array binding signal (z-score) [17]: -0.5
glycan array binding signal (z-score) [18]: -0.141
glycan array binding signal (z-score) [19]: 5.26
glycan array binding signal (z-score) [20]: -0.566
